Screening results: PubChem BioAssay, Sanford-Burnham Center for Chemical Genomics
CYP2C19 activ: increases human CYP2C19 enzyme activity. P33261. activation factor at 5 µM. 96,000 tested, under 10 active. AID 1025. recombinant CYP2C19, luciferin-H EGE luminescence; hits give high values; 0 = fully inhibited enzyme, 1 = untreated enzyme;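 active = activation factor of at least 2 at 5 µM in the primary screen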
CYP2C19 inhib: inhibitors of human CYP2C19; P33261; CYP2C19 Supersomes, luciferin-H EGE luminescence, 30 min; inhibition, % at 5 µM; 96,000 tested, 21% active; AID 778;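 active = CYP2C19 inhibition above a set limit at 5 µM in the primary screen, cut at about 50% in these data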
CYP2C9 activ: CYP2C9 (human) activation | P11712 | recombinant CYP2C9, luciferin-H conversion, luminescence; hits give high values; factor 1 = untreated enzyme, 0 = blocked | activation factor at 5 µM | 96,000 tested, 1.4% active | AID 1024;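 active = activation factor of 2 or more for CYP2C9 at a 5 µM dose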
Target sequence (P11712 whole entry, looked up): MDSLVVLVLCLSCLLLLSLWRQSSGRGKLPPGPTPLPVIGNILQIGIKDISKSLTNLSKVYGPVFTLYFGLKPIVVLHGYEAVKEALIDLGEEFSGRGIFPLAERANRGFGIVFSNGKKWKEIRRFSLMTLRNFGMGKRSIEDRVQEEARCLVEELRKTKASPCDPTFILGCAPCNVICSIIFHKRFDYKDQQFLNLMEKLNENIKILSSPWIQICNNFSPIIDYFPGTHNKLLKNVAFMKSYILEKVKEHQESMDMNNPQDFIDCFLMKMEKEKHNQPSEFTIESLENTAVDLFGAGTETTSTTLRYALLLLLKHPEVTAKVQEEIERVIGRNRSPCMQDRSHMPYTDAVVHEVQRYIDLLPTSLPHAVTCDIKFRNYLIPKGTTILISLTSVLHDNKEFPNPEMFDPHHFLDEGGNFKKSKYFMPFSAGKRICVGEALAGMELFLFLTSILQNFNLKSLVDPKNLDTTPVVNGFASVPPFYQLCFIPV
CYP2C9 inhib: inhibitors of human CYP2C9 | P11712 | CYP2C9 Supersomes, luciferin-H conversion, luminescence | inhibition, % at 5 µM | 96,000 tested, 20% active | AID 777;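 active = blocking of liver enzyme CYP2C9 beyond about 50% at 5 µM, limit read from the data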
Each line names hits and unclear results; the compound was inactive in the other large screens. Only some compounds are listed: those with a hit (about 31% of all), similar ones and a draw of the others.

CCCNC(=O)c1ccc2c(c1)ncn2-c1ccccc1OC	none
O=C(COc1ccc(S(=O)(=O)N2CCCC2)cc1)NCc1ccco1	none
COC(=O)c1ccccc1NC(NC(=O)c1ccco1)C(=O)c1ccc(C)cc1 (stereo not drawn)	CYP2C9 inhib 58
O=C(O)CCCc1nc2ccccc2s1	CYP2C19 inhib 55
COC(=O)c1cn(Nc2ncc(C(F)(F)F)cc2Cl)c(=O)c2ccccc12	CYP2C19 inhib 52
CCOC(=O)c1c(C)[nH]c(O)c1C=Nc1ccc(Cl)cc1	none
CCOC(=O)c1c(-c2ccc(OC)cc2)csc1NC(=O)CSc1ccccc1	none
CCn1c(=O)n(CC)c2cc(S(=O)(=O)Nc3c(C)cccc3C)ccc21	CYP2C19 inhib 93.8, CYP2C9 inhib 66.7
CC(=O)N1CCN(c2ccc(NCc3ccc(C)cc3)cc2)CC1	CYP2C9 inhib 54
Cc1nn(Cc2ccc(Cl)cc2)c(C)c1NC(=O)CSc1nc2c(c(C(F)(F)F)n1)CCc1ccccc1-2	CYP2C9 inhib 72
O=C(O)CCC(=O)c1c[nH]c2ccccc12	none
Cc1ccccc1C(=O)NC1CCN(C(=O)N(c2ccccc2)c2ccccc2)CC1	CYP2C9 inhib 58.3
O=C(CCC(=O)N1CCc2ccccc21)Nc1ccccc1	CYP2C19 inhib 92
COc1ccc(NC(=O)C2CCN(C(=O)c3ccccc3)CC2)cc1OC	none
CCOC(=O)C1CCN(C(=O)/C=C/c2ccccc2OC)CC1	CYP2C19 inhib 51, CYP2C9 activ 2.6
O=C(NCc1cccnc1)NC1(C(F)(F)F)Oc2ccccc2O1	CYP2C19 inhib 90.4
Cc1ccc(Nc2nc(N)nc(CSc3nccn3C)n2)c(C)c1	none
CCOc1ccc(Cc2nnc(SCC(N)=O)n2C)cc1	none
c1ccc(-c2noc(-c3cccc4ccccc34)n2)nc1	CYP2C19 inhib 64
O=C(c1cc2c(=O)oc3ccccc3c2s1)N1CCOCC1	none
Cc1ccn2cc(CSc3ccccc3N)nc2c1	none
COc1ccc(NC(=O)/C=C/C(=O)O)cc1Cl	none
COc1ccc(NC(=O)Nc2ccc(Br)cn2)cc1OC	none
CC(C)CC(=O)c1c[nH]c(C(=O)NCC2CCCO2)c1 (stereo not drawn)	none
CCCn1nc(C(=O)Nc2cccc(C(=O)OC)c2)c2ccccc2c1=O	CYP2C19 inhib 63, CYP2C9 inhib 79
CSC1=N/C(=C\c2ccccc2F)C(=O)S1	CYP2C19 inhib 62.9
COc1ccc(C(=O)N2CCCC2)cc1	none
Cc1cc2nc(C)c(Cc3ccccc3)c(=O)n2[nH]1	CYP2C9 activ 2.3
COc1cc(NC(=S)NC(=O)c2ccccc2C)ccc1NC(=O)c1cccs1	none
O=C(CN1C(=O)NC(Cc2ccccc2)C1=O)Nc1ccccc1 (stereo not drawn)	none
CCCCC1C(C#N)=C(C)NC2=C1C(=O)CC(C)(C)C2 (stereo not drawn)	CYP2C19 inhib 90.0, CYP2C9 inhib 85.8
Cn1c(=O)c2c(SCc3cccnc3)nc(CC(C)(C)C)nc2n(C)c1=O	CYP2C19 inhib 89.6, CYP2C9 inhib 97.8
O=C(CSCC(=O)OCn1nnc2ccccc2c1=O)Nc1ccc(Cl)cc1	none
O=C(CN1CCCC1)Nc1ccc(-c2nc3cc(NC(=O)CN4CCCC4)ccc3o2)cc1	none
COc1ccc2cc3cc(C(=O)NCc4ccc5c(c4)OCO5)oc3nc2c1	CYP2C9 inhib 64
N#CC(C(=O)OC1CCCCC1)c1nc2ccccc2nc1N1CCCCC1 (stereo not drawn)	none
CCOc1cc(/C=N/NC(=O)COc2cccc(C)c2)ccc1OC(=O)c1cccs1	CYP2C9 inhib 58.7
COCCn1cc(C(=O)N2CCCC(C)C2)c2c3ccccc3n(C)c2c1=O (stereo not drawn)	none
Cc1occc1-c1nnc(SCC(=O)N2CCCc3ccccc32)n1Cc1ccco1	CYP2C19 inhib 67, CYP2C9 inhib 50
O=C(c1ccc2nc(N3CCCCC3)sc2c1)N1CCN(Cc2ccc3c(c2)OCO3)CC1	CYP2C19 inhib 89, CYP2C9 inhib 83
COC(=O)c1sc(S(=O)(=O)N2CCCCC2)c(C(=O)OC)c1C	CYP2C19 inhib 62.4
O=C1NC(c2cccs2)Nc2ccccc21 (stereo not drawn)	none
NC(=O)C1CCN(C(=O)Cn2cccc2C(=O)c2ccccc2)CC1	none
Cc1ccc(C2=Nc3ccccc3NC(C)(c3ccc(C)o3)C2)o1 (stereo not drawn)	CYP2C19 inhib 95, CYP2C9 inhib 69
O=C(CSCc1ccc(F)cc1)N1CCN(c2ccc(F)cc2)CC1	none
O=C(Cc1ccccc1[N+](=O)[O-])NCCSCc1c(F)cccc1Cl	none
CCNc1ccc(C(=O)OCC)cc1NC(=O)c1cc(S(=O)(=O)N2CCOCC2)ccc1C	CYP2C19 inhib 88, CYP2C9 inhib 54
COc1ccc(OC)c(NC(=O)CC(NCCC2=CCCCC2)C(=O)O)c1 (stereo not drawn)	none
CCOC(=O)c1sc(NC(=O)CSc2nc(-c3ccco3)cc(C(F)(F)F)n2)c(C(=O)OC)c1C	CYP2C9 inhib 71.5
CCOC(=O)c1cc(CC)sc1NC(=O)c1cc(OC)c(OC)c(OC)c1	CYP2C9 inhib 61.8
CCN(Cc1ccccc1)S(=O)(=O)c1ccc(S(=O)(=O)N(Cc2ccccn2)Cc2ccco2)cc1	none
O=C(CCl)Nc1ccc(Oc2cnc3ccccc3n2)cc1	none
Cc1cccc(Cn2c(C(C)(C)C)cc3cccnc32)c1	none
COC(=O)c1ccccc1NC(=O)C1CCN(S(=O)(=O)c2cc(C)ccc2OC)CC1	CYP2C19 inhib 86.2, CYP2C9 inhib 87.7
O=c1c2ccccc2nc(-c2ccoc2)n1CCc1ccccc1	CYP2C19 inhib 58, CYP2C9 inhib 56
O=c1c(-c2nc3ccccc3s2)cccn1Cc1ccc(Cl)c(Cl)c1	CYP2C9 inhib 74
Cc1c(C(=O)NCCSCc2ccccc2Cl)cccc1[N+](=O)[O-]	none
COc1ccc(C(=O)NC(C)c2nnc(SCC(=O)Nc3nc4ccccc4s3)n2C)cc1 (stereo not drawn)	CYP2C19 inhib 65.4, CYP2C9 inhib 72.1
COC(=O)c1cc(NC(=O)Cc2ccccc2[N+](=O)[O-])cc(C(=O)OC)c1	CYP2C9 inhib 79
COc1ccc(C(=O)OCC(=O)NCc2ccco2)cc1S(=O)(=O)N1CCN(c2cccc(Cl)c2)CC1	CYP2C19 inhib 98.5, CYP2C9 inhib 95.6
O=C(Oc1ccc2c(c1)OCO2)c1ccc(Br)c(S(=O)(=O)N2CCOCC2)c1	none
Cc1ccc(-c2[nH]nc3c2C(c2ccsc2)C(C#N)=C(N)O3)cc1 (stereo not drawn)	none
O=C(CSc1nnc(-c2ccc(OC(F)F)cc2)o1)NC(=O)NCc1ccco1	none
CCCn1nc(C(=O)Nc2ccc(S(=O)(=O)Nc3nccs3)cc2)c2ccccc2c1=O	CYP2C9 inhib 60
CC1CCCCN1C(=O)COC(=O)c1n[nH]c2ccccc12 (stereo not drawn)	none
Cc1cnc(C(=O)OCC(=O)Nc2oc(-c3ccccc3)c(-c3ccccc3)c2C#N)cn1	CYP2C9 inhib 62.2
Cc1cc(NC(=O)C2CCCCC2)n(-c2nc3ccccc3[nH]2)n1	CYP2C9 inhib 70.6
Cc1nc(CNS(=O)(=O)c2cc(C)c(C)cc2C)cs1	CYP2C19 inhib 87.2
O=c1[nH]c2ccsc2c(=O)n1-c1ccc(F)cc1	none
COc1ccc(OCCSc2nnc(CCNC(=O)c3ccc(OC)cc3)n2C)cc1	none
CC(=O)C1=C(O)C(=O)N(CC#N)C1c1cccs1 (stereo not drawn)	none
N#Cc1cc2cc3c(cc2nc1SCC(=O)OC1CCCCC1)OCO3	none
O=C(Nc1ccccc1)N1CCC(n2c(=O)[nH]c3ccccc32)CC1	CYP2C9 inhib 72.0
